# Measurements taken from PubChem BioAssay (EPA / NIEHS).
# Where “and” joins values, the source holds several entries; their conditions need not be identical. Equal values may be shown once. Where a structure was tested more than once in an assay, its records may differ in their call. Calls of active or inactive are those of the source. Rule for the calls: active = hit-call score of the fitted dose curve at least 0.9, where 1 is the maximum; inactive = score below 0.9.
# Read-out: Plasminogen activator inhibitor-1 (PAI1), SERPINE1 (gene 5054)
# Assay: BSK_hDFCGF_PAI1: BioMAP Diversity Plus: hDFCGF Assay for Plasminogen activator inhibitor-1 (PAI1) Biomarker Activity (AID 2283066)
# Details: primary human foreskin fibroblasts; actives raise or lower the signal
# Description: BSK_hDFCGF is a cell-based, multiplexed-readout assay that uses foreskin fibroblast, a human skin primary cell, with measurements taken at 24 hours after chemical dosing in a 96-well plate.BSK_hDFCGF_PAI1 is an assay component measured in the BSK_hDFCGF assay. It measures PAI-1 antibody related to regulation of gene expression using ELISA technology.Data from the assay component BSK_hDFCGF_PAI1 was analyzed into 1 assay endpoint. This assay endpoint, BSK_hDFCGF_PAI1, was analyzed with bidirectional fitting relative to DMSO as the negative control and baseline of activity. Using a type of binding reporter, gain or loss-of-signal activity can be used to understand changes in the signaling as they relate to the gene SERPINE1. Furthermore, this assay endpoint can be referred to as a primary readout, because this assay has produced multiple assay endpoints where this one serves a signaling function. To generalize the intended target to other relatable targets, this assay endpoint is annotated to the cytokine intended target family, where the subfamily is plasmogen activator inhibitor.
# The levels of cell surface (or secreted, indicated by the prefix "s") biomarker endpoints were measured by ELISA. Overt cytotoxicity to cells in confluent adherent cultures (all systems other than the BT system) was assessed by measuring total protein levels using sulforhodamine B (SRB) staining in parallel cultures at the time of biomarker measurements, indicated as SRB endpoints. For proliferation assays for adherent cell types, individual cell types are cultured at sub-confluence and relative cell numbers quantified by SRB staining at time points optimized for each system (48 h: 3C and CASM3C systems; 72 h: BT and HDF3CGF systems; 96 h: SAg system). SRB was performed by staining cells with 0.1% SRB after fixation with 10% TCA and reading wells at 560 nm.Viability and proliferation of PBMC (T cells) was quantified by Alamar Blue reduction for the SAg and BT systems. For PBMC viability (referred to as PBMC Cytotoxicity within the assay endpoint names), cells were plated (75,000/well in a 96-well plate) and then chemical samples added for 1 h before addition of activators, SEB and TSST-1 (20 ng/mL final concentration each). Cells were incubated for 90 h. Then, Alamar Blue (20 uL/well) (Invitrogen, Cat DAL1100) was added for 6 h, and the plates were read with a fluorescence microplate reader at 546/580 nm (excitation/emission). For PBMC proliferation, cells were plated and activated as above but incubated for only 16 h prior to addition of Alamar Blue. Plates were read after 6 h.
SMILES,AC50,outcome
C=CCC1=C(C)[C@@H](OC(=O)[C@@H]2[C@@H](C=C(C)C)C2(C)C)CC1=O,36.6 µM (active),
CNC(=S)S,,inactive
CC(C)(C)c1ccc(CSc2cnn(C(C)(C)C)c(=O)c2Cl)cc1,,inactive
COc1cnc(OC)n2nc(NS(=O)(=O)c3c(OCC(F)F)cccc3C(F)(F)F)nc12,,inactive
COc1nc(C)nc(NC(=O)NS(=O)(=O)c2ccccc2CCC(F)(F)F)n1,,inactive
O=C(O)c1nc(Cl)ccc1Cl,,inactive
CCCN(CCC)c1c([N+](=O)[O-])cc(S(N)(=O)=O)cc1[N+](=O)[O-],21.1 µM (active) and 21.6 µM (active),inactive
COC(=O)C(C)Oc1ccc(Oc2ccc(Cl)cc2Cl)cc1 (stereo not given),,inactive
C=CC1(C)OC(=O)N(c2cc(Cl)cc(Cl)c2)C1=O (stereo not given),,inactive
CCCCOC(=O)c1ccccc1C(=O)OCCCC,,inactive
O=C(Nc1ccccc1)Nc1ccnc(Cl)c1,,inactive
CCCC1COC(Cn2cncn2)(c2ccc(Cl)cc2Cl)O1 (stereo not given),,inactive
CCOc1cc(Oc2ccc(C(F)(F)F)cc2Cl)ccc1[N+](=O)[O-],5.49 µM (active),
COc1ccc(C(c2ccc(OC)cc2)C(Cl)(Cl)Cl)cc1,14.7 µM (active),
CC1=C(C(=O)Nc2ccccc2)SCCO1,,inactive
Fc1ccc(Oc2ccnc3cc(Cl)cc(Cl)c23)cc1,18 µM (active),
CC1COC(Cn2cncn2)(c2ccc(Oc3ccc(Cl)cc3)cc2Cl)O1 (stereo not given),32.1 µM (active),
CCNc1nc(Cl)nc(NCC)n1,,inactive
CCCCC(CC)COC(=O)c1ccccc1C(=O)OCC(CC)CCCC (stereo not given),,inactive
CN(C)C(=S)SSC(=S)N(C)C,5.64 µM (active),

SMILES,AC50,outcome
CCOP(=S)(OCC)SCn1c(=O)oc2cc(Cl)ccc21,13.8 µM (active),
CCNc1nc(Cl)nc(NC(C)C)n1,,inactive
O=C(O)COc1nc(Cl)c(Cl)cc1Cl,,inactive
COC(=O)c1ccccc1C(=O)OC,,inactive
OC(c1ccc(Cl)cc1)(c1cncnc1)c1ccccc1Cl (stereo not given),16.6 µM (active),
COc1nc(NC(C)C)nc(NC(C)C)n1,,inactive
CO/C=C(/C(=O)OC)c1ccccc1Oc1cc(Oc2ccccc2C#N)ncn1,,inactive
N#CC(CCc1ccc(Cl)cc1)(Cn1cncn1)c1ccccc1 (stereo not given),,inactive
CCCCNC(=O)n1c(NC(=O)OC)nc2ccccc21,,inactive
COP(N)(=O)SC (stereo not given),,inactive
CC(C)Oc1cc(-n2nc(C(C)(C)C)oc2=O)c(Cl)cc1Cl,24.4 µM (active),
CCOC(=O)CC(SP(=S)(OC)OC)C(=O)OCC (stereo not given),,inactive
Cc1ccc(-c2c(Cl)nc(C#N)n2S(=O)(=O)N(C)C)cc1,,inactive
CCCCNC(=O)OCC#CI,7.77 µM (active) and 7.46 µM (active),
COc1nc(C)nc(NC(=O)NS(=O)(=O)c2ccccc2Cl)n1,,inactive
Oc1ccccc1-c1ccccc1,,inactive
COP(=S)(OC)Oc1nc(Cl)c(Cl)cc1Cl,,inactive
CS/C(C)=N/OC(=O)N(C)SN(C)C(=O)O/N=C(\C)SC,12 µM (active),
N#Cc1cc(Br)c(O)c(Br)c1,,inactive
